Data taken from ChEMBL document CHEMBL3988442, “University of Dundee, Small-Polar-MMV Screening Library” (2021).
The whole screen tested about 53,000 compounds, of which about 900 (1.7%) showed an effect of 50% or more. What follows is part of a selection rich in strong results, with near analogues and random picks from the rest.

tested on: Mycobacterium tuberculosis; test: Cornell - Phenotypic assay to identify agents that inhibit growth of Mycobacterium tuberculosis; assay type: functional; set-up: scale not given: direction of the effect not stated beside the values; settings: 10 mM as filed; unlikely as a test dose

Structure (SMILES) | Percent Effect [%]
O=S(=O)(c1ccccc1Br)N1CCC2(CC1)OCCS2 | 54.27
CC(Oc1ccccc1C(F)(F)F)C(=O)NCC(N)=O (stereo not given) | -32.94
CCOC(=O)C1(Cc2ccccc2-c2ccccc2OC)CCNCC1.Cl | 1.496
CC(c1nc(C2CC2)no1)N1CCN(Cc2ccccc2)CC1 (stereo not given) | 2.279
CN1CCO[C@H]2CN(C(=O)c3ccoc3)C[C@H]21.O=C(O)C(F)(F)F | 6.414
CCN(Cc1ccncc1)CC1(O)CCN(C(=O)c2cnn(C)c2)C1 (stereo not given) | -5.524
COc1ccc(CNC(C)c2ccc(Cl)c(Cl)c2)c(OC)c1OC (stereo not given) | 81.35
Cc1nc(C)n(CC2CCCN(c3ncnc4ccsc34)C2)n1 (stereo not given) | 51.96
Cc1cc(NC(=O)CN2CCCC2c2noc(C3CC3)n2)n(C)n1 (stereo not given) | -35.39
Clc1ccc(N2CCN(CCCN3CCCCC3)CC2)nc1 | 25.77
O=c1c2ccccc2nc2n1CCN(Cc1cccs1)CC2 | 20.89
CC(C)c1nccn1-c1nccnc1C1CCCN1Cc1cccnc1 (stereo not given) | -9.727
Cc1cccc(NC(=O)C2CCc3ccccc3N2)c1.Cl (stereo not given) | 44.23
COc1ccncc1NCc1cscn1 | 26.83
Cc1ccc(S(=O)(=O)Nc2c(C)nc(N3CCCC3)nc2C)cc1 | 52.33
COc1ncccc1CNCc1c(C(C)C)nn(C)c1OC | 20.17
CN(C)[C@@H]1CN(Cc2ccccc2O)C[C@H]1c1cn(C)c2ccccc12.Cl | 107.3
COc1ccc(N(c2ccc(OC)cc2)c2ccc(C(=O)O)s2)cc1 | 27.51
O=C(c1cccnc1)N1CCc2[nH]nc(Nc3ccccc3)c2C1 | 46.76
CN1C(=O)C2(CCN(CC3CC3)CC2)c2ccccc21.O=C(O)C(F)(F)F | -19.06
COCCn1ccc(=O)c(OCC(=O)Nc2ccc(OC)cc2)c1C | 53.75
Cc1cn([C@H]2CCNC[C@]2(C)O)c(=O)[nH]c1=O | 34.03
Cc1nc(N2CCOCC2)nc(C)c1NS(=O)(=O)c1ccccc1 | 18.03
CCC(NC(=O)Nc1ccc(OC)c(C)c1)c1ccncc1 (stereo not given) | 89.35
CCc1nc(CN(C)C(=O)c2cc(CN(CC)CC)c(CC)o2)no1 | 11.36

Structure (SMILES) | Percent Effect [%]
O=C(COCC1CC1)Nc1cc(-c2ccc(Br)s2)n[nH]1 | 108.2
Cc1cc2c(cc1Cl)C=CC1(CCN(CC(=O)N3CCCC3)CC1)O2 | 63.41
Cc1cc(C(=O)Nc2n[nH]c(C3CC3)n2)c2c(C)nn(C)c2n1 | 11.85
CCc1nc(CN(C)Cc2ncc(-c3cccs3)o2)cs1 | 22.49
COc1ccc2nnc(C(=O)NCC3CCCC3)nc2c1 | 39.03
Cc1cnc(CN(Cc2ccccc2)CC(O)c2cccs2)cn1 (stereo not given) | -16.83
Cc1cccc(NS(=O)(=O)c2ccc(C#N)nc2)c1C#N | 105.8
Cc1cs/c(=N\C(=O)c2c3c(nc4onc(C)c24)CCC3)[nH]1 | 37.19
Cc1ccc(C(O)CNCc2c(C(C)C)nn(C)c2N(C)C)cc1 (stereo not given) | 104.4
CC(=O)N1CCCC1c1nc(CN(C)C(=O)C(C)C)cc(N(C)C)n1 (stereo not given) | 52.18
CCOc1cccc2c1OCC(C(=O)NS(=O)(=O)c1cncc(Br)c1)=C2 | 44.21
N#Cc1ncn(CCC(=O)Nc2ccc(F)c(F)c2)n1 | 34.8
CN(C)CCCNCCC(Cc1ccccc1)C1CCOC(C)(C)C1.O=C(O)C(=O)O (stereo not given) | 18.5
Cc1cc(C(=O)N(C)CCN(C)C(=O)OC(C)(C)C)oc1C | -8.303
CCNC(=O)N1CCC(=Cc2ccccc2)CC1 | 31.8
CCN(CC)C1CCN(C(=O)NCc2cccc(-n3ccnc3)c2)C1 (stereo not given) | 34.25
CN(C)S(=O)(=O)c1ccc(CNc2ccc(Cl)cn2)cc1 | 63.29
Cn1nc(C2CN(S(C)(=O)=O)C2)c2nccnc21 | -1.799
CCn1nc(NC(=O)Cn2ccc(C(C)=O)n2)c2ccccc21 | 6.087
COc1nsc2nc(C3CCCN3C(C)=O)ccc12 (stereo not given) | 51.54
O=C(N1CCOCC1)N1C[C@H]2CN(Cc3nccs3)C[C@H]2C1.O=C(O)C(F)(F)F | 17.29
Cc1nc(CNC2CCN(Cc3ccccc3)C2)sc1C (stereo not given) | 5.497
CNC(=O)c1cn2cc(-c3ccccc3Cl)n(CC3CC3)c(=O)c2n1 | 16.32
CN(C)c1cccc(CNC(=O)Nc2ccc3[nH]nnc3c2)n1 | 45.79
Cn1c(CCN2CCN(c3ccc(O)cc3)CC2)nc2ccccc21 | 103.8

Structure (SMILES) | Percent Effect [%]
Cn1c(NCc2ccc(C(N)=O)cc2)nc2cc(Cl)ccc21 | 60.39
O=C(c1sccc1Cl)N1CCC(Cn2cc(CO)nn2)CC1 | 28.9
Cc1ccc(-n2cnnn2)cc1NCC(=O)Nc1cc(F)ccc1F | 11.17
Cc1ccc(-c2noc(C3CCN3C(=O)c3c(C)noc3C)n2)s1 (stereo not given) | 48.41
O=C(NCCNc1cc(-n2cccc2)ncn1)c1cccs1 | 57.48
CC(=O)N1CCC[C@@H](NCc2c[nH]c3ccccc23)[C@@H]1c1ccc(C)s1.Cl | 66.32
Cc1nnc(C(C)N2CCCN(Cc3ccc(F)cc3)CC2)o1 (stereo not given) | 8.155
COc1ccc(OC2CCN(c3ccncc3)CC2)cc1 | 27.59
CC1=N[C@@]2(CC[C@@H]3CN(C(=O)NCc4ccccc4C)C[C@@H]32)C(=O)N1 | 15.83
COc1ccccc1NC(=O)c1ccc(C)n1C | 27.91
O=C(NC1CCC1)C1=NOC2(CCN(Cc3ccccc3)C2)C1 (stereo not given) | -9.005
COc1ccc2c3c1CN(C(=O)N(C)C)CC3=CC(C)(C)CO2 | 89.58
Cc1cnn(CC(C)NCc2nc(-c3ccoc3)no2)c1 (stereo not given) | -18.82
CN(Cc1cccnc1)[C@@H]1CN(c2ncc(F)cn2)[C@@H]2CCCO[C@H]12 | 19.63
COC(=O)Cc1cccc(NC(=O)Cc2ccon2)c1 | 10.84
COc1ccc(CNC(C)c2cnn(C)c2)cc1OC1CCCC1 (stereo not given) | 9.224
O=S(=O)(Nc1cnc(N2CCCC2)nc1)c1ccc(C(F)(F)F)cc1 | 101.9
Cl.O=C(CCN1CCCCC1)Nc1c2c(cc3c1CCC3)CCC2 | -6.194
COc1c(C2CCCN2Cc2nc(C3CC3)no2)c(C)nn1C (stereo not given) | -19.26
COc1ccc(CN2CC[C@@H]3[C@H]2CCC(=O)N3c2cnn(C)c2)cc1.O=C(O)C(F)(F)F | -0.7852
COc1ccc(CNC(=O)CNc2cc3c(cc2Cl)OCCO3)cc1 | -25.81
Cc1cc(N2CCCC(c3[nH]ncc3Cc3ccccc3)C2)nc(N)n1 (stereo not given) | 13.81
COc1ccc(OC)c([C@@H]2N[C@H](c3nccs3)Cc3ccsc32)c1 | 46.52
Cc1ccc(-c2nc(CCNCc3ccncc3)co2)cc1 | 55.33
O=C(O)C1CCCN1c1nc(-c2ccc(Cl)cc2)cc(C(F)(F)F)n1 (stereo not given) | 38.69

Structure (SMILES) | Percent Effect [%]
CC1CN(c2ccc(NC(=O)Cn3cccn3)cc2)CCO1 (stereo not given) | -5.599
CC(C)c1cc(C2CCCN2C(=O)c2cn3ccsc3n2)no1 (stereo not given) | 31.59
CS(=O)(=O)C1CCN(S(=O)(=O)c2ccc(F)c(F)c2)CC1 | 25.65
Cc1ccc(CN2CC[C@H]3C[C@@H](c4nc(C5CC5)cs4)O[C@@H]3C2)o1 | 40.45
Cc1cc(NS(=O)(=O)c2ccc(Cl)s2)ccc1-n1cccc1C(=O)O | 25.94
CN(C)CC1(O)CCN(C(=O)Cc2ccc3c(c2)CCCC3)C1 (stereo not given) | 27.93
Cc1cnn(CC2CCCN2CCCc2nc3ccccc3o2)c1 (stereo not given) | 32.71
Cc1nnc(NCc2ccc(Cl)cc2)o1 | 21.04
COc1cc(CNC(=O)c2csc(Br)c2)ccn1 | 5.577
COCc1ccc(CNC(=O)C2=NN(c3ccccc3)C(=O)CN2)cc1 | -8.016
CNC(=O)C1CCCN(C(=O)c2cncs2)C1 (stereo not given) | 43.16
O=C(c1cc2cccc(F)c2[nH]1)N1C[C@@H](O)[C@H](N2CCCC2)C1 | 36.56
CC(C)CNc1cc(-c2c[nH]nc2C2CCN(C(=O)C3CC3)C2)ccn1 (stereo not given) | 30.66
Cc1nnc(C(C)N2CCc3[nH]c4ccc(Cl)cc4c3C2)o1 (stereo not given) | 34.8
CNc1nc2c(s1)C(c1ccc(F)cc1Cl)CC(=O)N2 (stereo not given) | 32.27
CCn1ccnc1CN1CCN(C(C)C(=O)N2CCCC2)CC1 (stereo not given) | -13
Cc1nn(C)c2nc(-c3ccccn3)nc(NC[C@@H]3CCCO3)c12 | 21.74
O=C(OCc1ccccc1)c1cccc(NC(=O)C2COCCO2)c1 (stereo not given) | -2.465
CN1CCC(N(C)C(=O)c2cnc3c(cnn3C3CCCC3)c2)CC1 | 15.63
c1cc(CN2CCCC2c2noc(C3CC3)n2)on1 (stereo not given) | -61.35
O=C(CN(Cc1ccccc1)CC1CCOCC1)NC(=O)NC1CC1 | 16.06
CCC(C)NC(=O)Cn1ccc2sc(C)cc2c1=O (stereo not given) | 17.39
CCCn1nnc(NCc2ccc(-c3ccc(Br)cc3)o2)n1 | 31.95
CN(C)c1cc(C2CCCN(S(=O)(=O)C3CCCC3)C2)ccn1 (stereo not given) | 15.85
Cc1nc(CCNC(=O)NCc2cccc(N(C)C)n2)cs1 | -57.29
